Data taken from PubChem BioAssay (NCATS).
Results filed as inconclusive are left out. Values without a mark were called inactive. Active and inactive are the calls of the source. Calls come from the whole dose curve; tested in HEK293 reporter line.

experiment: qHTS for Inhibitors of the Functional Ribonucleoprotein Complex (vRNP) of Lassa (LASV) Arenavirus: Viability assay - alamar blue signal for LASV Primary Screen (AID 1347083); settings: cell viability, alamar blue fluorescence (LASV minigenome counter-screen); series mostly up to 57.5 µM; activity change, negative = reduced viability: at the top concentration
% is set by controls: 0 for no effect and ±100 for the full control effect.
Note: nearly all actives have a fitted effect of over 80% in size.

In order of falling “activity change, negative = reduced viability” value:
1. O=C(Nc1cccc(C(=O)Nc2ccc(S(=O)(=O)O)c3cc(S(=O)(=O)O)cc(S(=O)(=O)O)c23)c1)Nc1cccc(C(=O)Nc2ccc(S(=O)(=O)O)c3cc(S(=O)(=O)O)cc(S(=O)(=O)O)c23)c1  37.3%
2. O=C(O)c1ccccc1Nc1ccccc1  22.4%
3. N=C(N)SCCc1cnc[nH]1  22.2%
4. C#CCn1c(=O)c2c(ncn2C)n(C)c1=O  12.9%
5. CCCn1c(=O)c2[nH]c(C3CCCC3)nc2n(CCC)c1=O  11.3%
6. Cc1cccc(C(=O)NCN2CCN(c3ccccc3C#N)CC2)c1  10.6%
7. NC(N)=NC(N)=Nc1cccc(Cl)c1  8.9%
8. NS(=O)(=O)c1cccc2c1c([N+](=O)[O-])cc1nc(O)c(O)nc12  7.44%
9. CCCn1c(=O)c2c(ncn2C)n(CCC)c1=O  6.37%
10. O=C(O)c1ccccc1Nc1cccc(OCc2ccc3ccccc3n2)c1  6.07%
11. COc1cc(CC(=O)O)ccc1O  5.7%
12. O=C(OCCN1CCOCC1)C1(c2ccccc2)CCCCC1  4.67%
13. COc1ccccc1N1CCN(CCN2C(=O)CC3(CCCC3)CC2=O)CC1  2.69%
14. O=c1[nH]c(=O)c2nc3ccccc3nc2[nH]1  2.66%
15. Cc1ccc2c(c1)C(N1CCN(C)CC1)=Nc1cccnc1N2  2.14%
16. COc1ccc(-c2ccc(N)[n+](CCCC(=O)O)n2)cc1  1.51%
17. O=[N+]([O-])c1cccc2c(Br)[nH]nc12  1.45%
18. O=C(O)[C@@H]1C[C@@H](C(=O)O)N1  1.21%
19. CC(C)(C=O)Cc1cc(C(C)(C)C)c(O)c(C(C)(C)C)c1  1.1%
20. C[C@@H](NC(=O)/C(C#N)=C/c1ccc(O)c(O)c1)c1ccccc1  0.601%
21. O=C1CCC(c2ccc(-n3ccnc3)cc2)=NN1  0.553%
22. CCN(CC)CCOC(=O)c1cc(Cl)c(N)cc1OC  -0.194%
23. Cc1ccc([N+](=O)[O-])cc1S(=O)(=O)N(C)C  -0.266%
24. O=C(O)c1cc([N+](=O)[O-])ccc1NCCCc1ccccc1  -0.434%
25. COc1ccc2c(c1)c(CC(=O)O)c(C)n2Cc1ccc(Cl)cc1  -0.597%
26. CCCn1c(=O)c2[nH]c(-c3ccc(S(=O)(=O)O)cc3)nc2n(CCC)c1=O  -1.38%
27. COc1ccc(C(=O)NCc2cccnc2)cc1C(=O)NCc1cccnc1  -2.57%
28. COc1ccccc1N1CCN(CCCCN2C(=O)c3ccccc3C2=O)CC1  -5.09%
29. C[C@@H]1C(=O)NC2=Nc3cccc(Cl)c3CN21  -5.42%
30. Cc1nc(N=Nc2ccc(S(=O)(=O)O)cc2S(=O)(=O)O)c(COP(=O)(O)O)c(C=O)c1O  -5.74%
31. c1ccc2c(c1)CC(N1CCN(c3cccc4c3OCCO4)CC1)C2  -6.45%
32. O=[N+]([O-])c1cccc2cn[nH]c12  -9.55%
33. O=c1onc2cnc3ccccc3n12  -11%
34. O=c1[nH]c2ccccc2c2ccccc12  -11.3%
35. CCn1c(=O)[nH]c2cc(Cl)c(Cl)cc21  -12.9%
36. O=C(c1cc(O)c(O)c([N+](=O)[O-])c1)c1ccccc1F  -13%

In the case of `CC(N)=O`, the Potency is reported as “inactive”.
For `COc1cc2c(CCNC(C)=O)c[nH]c2cc1O`, the Potency was “inactive”.
For `CN[C@H](CC(=O)O)C(=O)O`, the Potency was “inactive”.
In the case of `CN(C)C(N)=NCCC[C@H](N)C(=O)O`, the Potency is reported as “inactive”.

experiment: qHTS for Inhibitors of the Functional Ribonucleoprotein Complex (vRNP) of Lymphocytic Choriomeningitis Arenaviruses (LCMV): Viability assay - alamar blue signal for LCMV Primary Screen (AID 1347085); settings: alamar blue viability counter-screen, LCMV vRNP screen cells; series mostly up to 57.5 µM; activity change, negative = lower viability: at the top concentration

In order of falling “activity change, negative = lower viability” value:
1. O=C(O)c1ccccc1Nc1cccc(OCc2ccc3ccccc3n2)c1  36.5%
2. O=C(Nc1cccc(C(=O)Nc2ccc(S(=O)(=O)O)c3cc(S(=O)(=O)O)cc(S(=O)(=O)O)c23)c1)Nc1cccc(C(=O)Nc2ccc(S(=O)(=O)O)c3cc(S(=O)(=O)O)cc(S(=O)(=O)O)c23)c1  36.1%
3. CCCn1c(=O)c2[nH]c(C3CCCC3)nc2n(CCC)c1=O  23.6%
4. NC(N)=NC(N)=Nc1cccc(Cl)c1  20.9%
5. CCCn1c(=O)c2c(ncn2C)n(CCC)c1=O  20.5%
6. C#CCn1c(=O)c2c(ncn2C)n(C)c1=O  16.3%
7. O=C(O)c1ccccc1Nc1ccccc1  16.1%
8. O=[N+]([O-])c1cccc2cn[nH]c12  9.58%
9. NS(=O)(=O)c1cccc2c1c([N+](=O)[O-])cc1nc(O)c(O)nc12  7.5%
10. O=c1[nH]c(=O)c2nc3ccccc3nc2[nH]1  6.31%
11. C[C@@H](NC(=O)/C(C#N)=C/c1ccc(O)c(O)c1)c1ccccc1  4.38%
12. O=c1onc2cnc3ccccc3n12  4.32%
13. Cc1nc(N=Nc2ccc(S(=O)(=O)O)cc2S(=O)(=O)O)c(COP(=O)(O)O)c(C=O)c1O  4.13%
14. CCCn1c(=O)c2[nH]c(-c3ccc(S(=O)(=O)O)cc3)nc2n(CCC)c1=O  3.89%
15. CCN(CC)CCOC(=O)c1cc(Cl)c(N)cc1OC  3.58%
16. COc1ccc2c(c1)c(CC(=O)O)c(C)n2Cc1ccc(Cl)cc1  2.46%
17. O=C(OCCN1CCOCC1)C1(c2ccccc2)CCCCC1  2.2%
18. O=C(O)c1cc([N+](=O)[O-])ccc1NCCCc1ccccc1  2.1%
19. O=[N+]([O-])c1cccc2c(Br)[nH]nc12  1.46%
20. COc1ccccc1N1CCN(CCN2C(=O)CC3(CCCC3)CC2=O)CC1  0.71%
21. N=C(N)SCCc1cnc[nH]1  -0.0457%
22. Cc1cccc(C(=O)NCN2CCN(c3ccccc3C#N)CC2)c1  -0.426%
23. COc1cc(CC(=O)O)ccc1O  -0.595%
24. COc1ccc(-c2ccc(N)[n+](CCCC(=O)O)n2)cc1  -0.607%
25. O=C(O)[C@@H]1C[C@@H](C(=O)O)N1  -0.811%
26. O=C1CCC(c2ccc(-n3ccnc3)cc2)=NN1  -1.77%
27. C[C@@H]1C(=O)NC2=Nc3cccc(Cl)c3CN21  -2.09%
28. Cc1ccc([N+](=O)[O-])cc1S(=O)(=O)N(C)C  -2.49%
29. COc1ccccc1N1CCN(CCCCN2C(=O)c3ccccc3C2=O)CC1  -4.27%
30. COc1ccc(C(=O)NCc2cccnc2)cc1C(=O)NCc1cccnc1  -6.7%
31. O=c1[nH]c2ccccc2c2ccccc12  -7.78%
32. CCn1c(=O)[nH]c2cc(Cl)c(Cl)cc21  -8.01%
33. Cc1ccc2c(c1)C(N1CCN(C)CC1)=Nc1cccnc1N2  -11%
34. c1ccc2c(c1)CC(N1CCN(c3cccc4c3OCCO4)CC1)C2  -11%
35. O=C(c1cc(O)c(O)c([N+](=O)[O-])c1)c1ccccc1F  -14.2%
36. CC(C)(C=O)Cc1cc(C(C)(C)C)c(O)c(C(C)(C)C)c1  -26.7%

For `CC(N)=O`, the Potency was “inactive”.
With `COc1cc2c(CCNC(C)=O)c[nH]c2cc1O` the Potency was “inactive”.
In the case of `CN[C@H](CC(=O)O)C(=O)O`, the Potency is reported as “inactive”.
For `CN(C)C(N)=NCCC[C@H](N)C(=O)O`, the Potency was “inactive”.
